Legend:
Details in all cases: concentration: 1 μM, replicates: in singlicate; n = 1
[1] = system: EPHA3
[2] = system: EPHA4
[3] = system: EPHA5
[4] = system: EPHA6
[5] = system: EPHA7
[6] = system: EPHA8
[7] = system: EPHB1
[8] = system: EPHB2
[9] = system: EPHB3
[10] = system: EPHB4
[11] = system: EPHB6
[12] = system: ERBB2
[13] = system: ERBB3
[14] = system: ERBB4
[15] = system: T1, ERK1
T1 construct: gene MAPK3

[16] = system: T2, ERK2
T2 construct: gene MAPK1

[17] = system: T3, ERK3
T3 construct: gene MAPK6

[18] = system: T4, ERK4
T4 construct: gene MAPK4

[19] = system: T5, ERK5
T5 construct: gene MAPK7

[20] = system: T6, ERK8
T6 construct: gene MAPK15
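Also: KINOMEscan kinase panel screen.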

Row | Compound | %Inh [1] [%] | %Inh [2] [%] | %Inh [3] [%] | %Inh [4] [%] | %Inh [5] [%] | %Inh [6] [%] | %Inh [7] [%] | %Inh [8] [%] | %Inh [9] [%] | %Inh [10] [%] | %Inh [11] [%] | %Inh [12] [%] | %Inh [13] [%] | %Inh [14] [%] | %Inh [15] [%] | %Inh [16] [%] | %Inh [17] [%] | %Inh [18] [%] | %Inh [19] [%] | %Inh [20] [%]
1 | NS(=O)(=O)c1cccc(-c2ccc3nccc(-c4cccc(S(N)(=O)=O)c4)c3c2)c1 [GW867253] | 11 | 0 | 2 | 0 | 0 | 4 | 0 | 0 | 0 | 0 | 0 | 11 | 0 | 7 | 0 | 0 | 0 | 0 | 0 | 1
2 | O=C(NOCC1CC1)c1ccc(F)c(F)c1Nc1ccc(I)cc1Cl | 0 | 0 | 1 | 0 | 0 | 0 | 0 | 0 | 0 | 0 | 0 | 0 | 0 | 0 | 0 | 8 | 0 | 17 | 0 | 8
3 | CCc1nc(-c2cccc(C)c2)c(-c2ccnc(NCc3ccccc3)c2)s1 | 0 | 0 | 0 | 17 | 4 | 11 | 15 | 6 | 0 | 3 | 5 | 22 | 2 | 3 | 0 | 11 | 0 | 5 | 3 | 0
4 | COc1ccc(COc2cc(-n3cnc4ccccc43)sc2C(N)=O)cc1 [GSK1024304] | 11 | 0 | 0 | 0 | 6 | 19 | 12 | 9 | 0 | 11 | 0 | 28 | 0 | 24 | 5 | 0 | 15 | 13 | 8 | 0
5 | Cc1nnc(-c2ccc(C)c(-c3ccc(C(=O)Nc4ccc(NS(C)(=O)=O)cc4)cc3)c2)o1 [GW702865] | 8 | 0 | 0 | 0 | 0 | 3 | 6 | 10 | 0 | 5 | 10 | 33 | 20 | 8 | 10 | 0 | 0 | 0 | 0 | 0
6 | Nc1nccc(-c2c(-c3ccc(F)cc3)ncn2C2CCN(CC(F)(F)F)CC2)n1 [SB-236560] | 0 | 0 | 0 | 0 | 0 | 0 | 0 | 14 | 0 | 0 | 44 | 59 | 4 | 34 | 0 | 0 | 0 | 0 | 0 | 16
7 | O=C1NC(=O)C(N2CCc3ccccc32)=C1c1cccc(Cl)c1 [SB-408010] | 0 | 19 | 17 | 18 | 0 | 0 | 0 | 3 | 23 | 22 | 0 | 0 | 0 | 0 | 0 | 12 | 0 | 0 | 0 | 9
8 | CC(=O)Nc1ccc(COc2ccc(Nc3ccnc4cc(-c5ccccn5)ccc34)cc2)cc1.Cl [GW440148] | 17 | 3 | 0 | 8 | 0 | 17 | 0 | 0 | 8 | 10 | 53 | 12 | 0 | 73 | 0 | 0 | 6 | 47 | 14 | 0
9 | COc1ccc(Nc2nccc(N3CCC(NC(=O)Nc4cccc(C(C)=O)c4)C3)n2)cc1 (stereo not drawn) [GSK1379731] | 0 | 6 | 0 | 0 | 0 | 9 | 0 | 0 | 9 | 5 | 0 | 14 | 0 | 5 | 0 | 0 | 7 | 0 | 0 | 25
10 | COc1ccc(CNC(=O)NC2CCN(c3ccnc(Nc4ccc(OC)cc4)n3)C2)cc1 (stereo not drawn) [GSK1379727] | 0 | 10 | 0 | 2 | 0 | 1 | 6 | 0 | 7 | 11 | 26 | 39 | 10 | 2 | 0 | 0 | 0 | 20 | 0 | 0
11 | Cc1cccc(-c2nc(-c3ccc(S(C)(=O)=O)cc3)sc2-c2ccncc2)c1 | 9 | 48 | 1 | 44 | 19 | 21 | 14 | 13 | 34 | 41 | 46 | 4 | 9 | 0 | 6 | 29 | 6 | 0 | 2 | 0
12 | COCCNC(=O)c1ccc(-c2cc(C(=O)NC3CC3)cc(F)c2C)cc1 [GW868318] | 38 | 21 | 25 | 30 | 4 | 12 | 16 | 7 | 23 | 32 | 23 | 13 | 29 | 8 | 2 | 25 | 6 | 8 | 0 | 29
13 | NS(=O)(=O)c1cccc(-c2ccc3ncc(N4CCOCC4)nc3c2)c1 [GSK1535721] | 11 | 8 | 0 | 8 | 3 | 11 | 5 | 6 | 9 | 17 | 25 | 32 | 11 | 1 | 0 | 0 | 0 | 0 | 10 | 0
14 | O=C(NCCNc1ccnc(Nc2ccc(F)cc2)n1)c1cc2ccccc2s1 [GSK1379874] | 0 | 0 | 0 | 0 | 6 | 18 | 0 | 0 | 12 | 0 | 11 | 1 | 0 | 51 | 0 | 0 | 0 | 3 | 0 | 0
15 | CCCCCc1nc2c(N)ncnc2n1CCCCC [SKF-97255] | 0 | 10 | 0 | 5 | 0 | 0 | 5 | 0 | 5 | 0 | 6 | 4 | 0 | 0 | 0 | 0 | 0 | 0 | 0 | 29
16 | O=c1cc(N2CCOCC2)nc2n(Cc3cccc4ccccc34)ccn12 [GSK2333389] | 0 | 14 | 0 | 8 | 5 | 9 | 10 | 0 | 11 | 5 | 12 | 0 | 0 | 0 | 3 | 0 | 0 | 25 | 0 | 43
17 | COC(=O)Nc1nc2cc(Oc3ccc(NC(=O)Nc4cc(F)ccc4F)cc3)ccc2[nH]1.Cl [GW701424] | 8 | 37 | 1 | 75 | 16 | 75 | 37 | 68 | 1 | 53 | 5 | 43 | 26 | 27 | 0 | 3 | 8 | 0 | 0 | 0
18 | O=c1cc(N2CCOCC2)nc2n(Cc3cccc(C(F)(F)F)c3)ccn12 [GSK2297543] | 0 | 6 | 0 | 0 | 0 | 2 | 24 | 0 | 3 | 7 | 0 | 16 | 0 | 5 | 0 | 0 | 0 | 12 | 0 | 0
19 | CN1c2ccc(CNc3ccc(F)cc3)cc2-c2c(cnn2C)S1(=O)=O | 0 | 0 | 0 | 0 | 0 | 0 | 0 | 17 | 0 | 1 | 0 | 13 | 9 | 0 | 0 | 0 | 0 | 0 | 0 | 0
20 | Fc1ccc(-c2ncn(CCCN3CCOCC3)c2-c2ccccn2)cc1 [SB-211742] | 0 | 8 | 0 | 0 | 0 | 9 | 20 | 0 | 20 | 28 | 0 | 10 | 52 | 6 | 0 | 5 | 0 | 0 | 19 | 0
21 | CCn1cnc2c(N)ncnc21 [GW345098] | 0 | 7 | 16 | 17 | 3 | 1 | 7 | 0 | 17 | 14 | 25 | 0 | 10 | 0 | 2 | 19 | 0 | 0 | 2 | 5
